# tim23-1 inh = tim23-1 yeast growth inhibition. S. cerevisiae tim23-1 growth, BacTiter-Glo luminescence, 24 h. inhibition, % at 20 µM. actives 1.3% (n = 330,000);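 active = growth inhibition of the mutant yeast at or above 50%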;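 also: temperature-sensitive mutant grown at 25 °C; plate controls were DMSO-treated mutant yeast for no effect and medium wells lacking yeast for full effect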
# PfHsp90 yeast 2 = inhibits growth of yeast expressing Plasmodium falciparum Hsp90; inhibition, % at 9.4 µM; actives 0.32% (n = 310,000); AID 504621; S. cerevisiae expressing PfHsp90, BacTiter-Glo ATP, 48 h; yeast lacking PDR1 and PDR3 efflux regulators;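 active = every replicate shows inhibition above about 80%, whatever the replicate mean, limit read from the data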;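 also: 0% = DMSO neutral controls and 100% = 20 µM radicicol positive controls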
# TIM10 inh = growth inhibitors of TIM10 yeast strain; S. cerevisiae TIM10 strain growth, BacTiter-Glo luminescence, 24 h; inhibition, % at 10 µM; actives 1.4% (n = 330,000);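 active = inhibition of 40% or more at the single tested concentration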;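 also: wild-type TIM10 isogenic control strain grown at permissive 25 °C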
# tim10-1 inh = growth inhibitors of tim10-1 mutant yeast; inhibition, % at 20 µM; AID 463190; actives 2.2% (n = 330,000); S. cerevisiae tim10-1 ts strain growth, BacTiter-Glo, 24 h;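 active = inhibition of at least 40%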;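 also: mutant grown at 25 °C; 0% = DMSO wells with yeast and 100% = wells holding no yeast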
# SKKanGAS inh = inhibitors of SKKanGAS S. pyogenes growth in kanamycin (SK-promoter or general growth effect) | inhibition, % at 7.5 µM | BacTiter-Glo, 6 h | actives 1.3% (n = 300,000);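 active = mean replicate score, as percent of positive control median, at least 50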;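 also: strain carries kanamycin resistance gene driven by streptokinase promoter and grows in 40 µg/ml kanamycin; loss of luminescence reflects streptokinase promoter inhibition or plain growth inhibition; 0% = median of DMSO wells and 100% = positive control at its reference dose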
# NLRP3 yeast inh = inhibitors of NALP3 inflammasome in yeast; inhibition, % at 10 µM; AID 2825; actives 0.39% (n = 330,000); Yeast reconstituted NLRP3/ASC/caspase-1, beta-gal luminescence, 24 h;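 active = inhibition of 50% or more; inactive = inhibition below 50%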;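 also: plate controls were induced DMSO wells for no effect and uninduced yeast grown without galactose for full effect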
# Numbers without * were called inactive; x = no result shown. The list is not random: actives were taken first. Their share in the collection is about 4.6%.
SMILES,tim23-1 inh,PfHsp90 yeast 2,TIM10 inh,tim10-1 inh,SKKanGAS inh,NLRP3 yeast inh
CCOC(=O)c1ccc(-[n+]2c(-c3ccccc3)cc(-c3ccccc3)cc2-c2ccccc2)cc1,17.6,-19.7,-1.0,18.7,1.7,14.9
COC(=O)C1=C(C(=O)OC)C2OC1c1cc3ccccc3cc12,x,132.1*,x,x,x,x
CN(C)C1C(=O)C(C(N)=O)=C(O)C2(O)C(=O)C3=C(O)c4c(O)cccc4C(C)(O)C3CC12 (stereo not given),x,-8.8,x,x,102.1*,x
CCCCn1c(=O)c(C(=O)Nc2ccccn2)c(O)c2ccccc21,-6.0,-18.1,-5.0,-14.1,52.7*,15.3
CN(C)CC1CCCCC1OC(=O)Cc1ccc(Cl)c([N+](=O)[O-])c1 (stereo not given),2.9,5.7,4.4,-4.2,-0.3,5.3
C[C@]12CCC3C(CC[C@@H]4C[C@@H](O)CC[C@]34C)C1CC[C@@H]2O (stereo not given in full),x,-10.2,x,x,x,x
O=c1[nH]c(=S)n(C2CC2)c(O)c1/C=N/Nc1ccccc1,8.6,-16.8,-31.4,-23.6,5.7,20.5
CN(C)C(=S)SSC(=S)N(C)C,x,108.2*,x,x,26.8,x
Cc1ccc(-c2cc(-c3ccc(C)cc3)[n+](-c3ccc(C(=O)[O-])cc3)c(-c3ccc(C)cc3)c2)cc1,-0.9,0.1,-3.7,11.6,77.9*,12.5
CC1=C(O)C(=O)C=C2C1=CC=C1C2(C)CCC2(C)C3CC(C)(C(=O)O)CCC3(C)CCC12C (stereo not given),x,125.3*,x,x,x,x
CC(C)(O)[C@@H]1[C@H]2OC(=O)[C@@H]1[C@]1(O)C[C@H]3O[C@]34C(=O)O[C@H]2[C@]14C (tested in a mixture with another compound),9.1,x,3.8,2.3,4.4,1.0
CCC1C(c2cc(OC)c(OC)c(OC)c2)c2cc3c(cc2OC1N1CCCC1)OCO3 (stereo not given),x,0.3,x,x,x,x
COC(=O)C1=C(c2ccc3ccccc3c2)C[C@@H]2CC[C@H]1N2C,6.0,7.3,-4.6,7.6,x,15.9
Clc1ccc(CCC(Cn2ccnc2)Sc2c(Cl)cccc2Cl)cc1 (stereo not given),-38.8,88.0*,-63.0,-6.5,x,20.0
CCCCCn1c(=O)c(C(=O)Nc2ccccn2)c(O)c2ccccc21,-3.9,-20.6,-4.8,-20.3,0.7,29.7
CC(=O)O[C@H]1CCC2C3CC[C@H]4[C@@H](O)[C@H](O)CC[C@]4(C)C3CC[C@@]21C (stereo not given in full),x,-41.7,x,x,x,x
Cn1c(NN=O)nc2ccccc21,19.9,-7.0,1.4,36.0,56.3*,24.4
O=C1NC(=S)NC(=O)C1c1ccccc1,x,-2.2,x,x,x,x
CCCCCCn1c(=O)c(C(=O)Nc2cnccn2)c(O)c2ccccc21,5.6,-13.2,6.5,-5.5,64.3*,7.8
CCOC(=O)Cc1csc(NC(=O)c2c(O)c3ccccc3n(CCC(C)C)c2=O)n1,15.0,-1.3,4.7,10.1,67.8*,7.3
CC(C)c1ccc(-n2c(O)c(/C=N/NC(=O)c3ccccc3O)c(=O)[nH]c2=S)cc1,8.3,-1.9,-22.5,16.0,70.4*,6.7
CCCCn1c(O)c(/C=N/NC(=O)c2ccncc2)c(=O)[nH]c1=O,8.4,-15.6,-15.7,-1.4,32.7,-1.4
CCCCCn1c(=O)c(C(=O)NCc2ccncc2)c(O)c2ccccc21,5.6,18.4,10.8,24.8,78.0*,11.0
CCCCCn1c(=O)c(C(=O)Nc2ccccc2)c(O)c2ccccc21,-4.6,15.6,-18.6,-18.6,-0.9,6.7
O=C(N/N=C/c1c(O)n(C2CCCCC2)c(=S)[nH]c1=O)c1ccccc1,9.6,12.6,17.7,35.0,80.3*,22.2
SMILES,tim23-1 inh,PfHsp90 yeast 2,TIM10 inh,tim10-1 inh,SKKanGAS inh,NLRP3 yeast inh
O=C(N/N=C/c1c(O)n(CCc2ccccc2)c(=O)[nH]c1=O)c1ccccc1,-1.1,x,5.4,20.2,54.9*,4.6
CN(C)[C@@H]1C(=O)C(C(N)=O)=C(O)[C@@]2(O)C(=O)C3=C(O)c4c(O)cccc4[C@@](C)(O)C3[C@H](O)C12 (stereo not given in full),-10.9,15.7,-1.0,1.7,106.4*,9.2
CCCCn1c(=O)c(C(=O)NCc2ccc(Cl)cc2)c(O)c2ccccc21,7.8,-2.9,-14.9,-15.0,24.9,9.7
O=c1[nH]c(CN2CC=C(c3ccccc3)CC2)nc2cc(C(F)(F)F)ccc12,-5.9,-4.1,5.5,10.0,6.4,0.9
C=CCn1c(O)c(C(CC)=Nc2ccc(N(C)C)cc2)c(=O)[nH]c1=O,1.2,-5.1,4.5,4.7,57.1*,24.2
N#CC1c2ccccc2-n2nncc2CN1Cc1cc(Cl)cc(Cl)c1 (stereo not given),x,-30.5,x,x,x,x
CCCCn1c(=O)c(C(=O)NCCc2ccccc2)c(O)c2ccccc21,-3.6,37.3,-5.6,-34.2,54.5*,17.2
Cc1ccc(OP2(=O)Nc3cc(C)c(C)cc3S2)cc1 (stereo not given),x,2.7,x,x,x,x
ClCCN(CCCl)c1ccc(-n2cnc3c(Cl)ncnc32)cc1,x,6.0,x,x,x,x
Cn1cccc1C1CCCN1CC(=O)Nc1ccc(C#N)c(Cl)c1 (stereo not given),11.3,-5.7,5.0,13.1,x,21.7
O=C1NC(=S)SC1=Cc1ccc(N(CCCl)CCCl)cc1,x,-4.1,x,x,x,x
CCCCCCn1c(=O)c(C(=O)Nc2nc(CC(=O)OCC)cs2)c(O)c2ccccc21,9.9,-10.0,-5.0,-12.9,-9.3,4.9
Cc1ccc(-n2nc(C)c(C3C(C#N)=C(N)Oc4c3c(=O)oc3ccccc43)c2Cl)cc1 (stereo not given),x,x,x,x,119.3*,x
O=[N+]([O-])c1oc2ccc3ccccc3c2c1CCO,x,136.4*,x,x,x,x
CCCCCCn1c(=O)c(C(=O)Nc2c(C)n(C)n(-c3ccccc3)c2=O)c(O)c2ccccc21,16.8,-5.2,-2.2,16.7,88.5*,18.4
Nc1ccc2ccc3cccc[n+]3c2c1,-12.5,2.5,-8.1,-6.9,4.0,19.9
O=c1[nH]c(CN2CC=C(c3ccccc3)CC2)nc2scc(-c3ccccc3)c12,13.1,14.4,-0.9,1.1,64.2*,-0.1
CCCCC(=O)N/N=C/c1c(O)n(Cc2ccco2)c(=O)[nH]c1=O,18.3,7.5,9.9,0.7,-1.1,27.7
CN1CCC2(CC1)CC(NC=O)c1ccccc1O2 (stereo not given),8.8,23.4,4.4,10.4,4.3,3.4
O=C1NC(=S)NC(=O)C1=Cc1ccc(Br)s1,30.7,123.3*,14.1,14.6,-4.7,16.6
CCOc1cccc(=NC2CCCCC2)c2c(C)n(C)c(C)c12,12.5,x,11.3,0.4,9.0,12.0
C[n+]1c(-c2ccccc2)c2cc(N)ccc2c2ccc(N)cc21,-68.3,-34.6,-14.9,-13.0,100.2*,35.3
O=C(N/N=C/c1c(O)n(Cc2ccco2)c(=O)[nH]c1=O)c1ccccc1O,8.4,37.6,-2.9,-6.5,67.9*,-0.4
